hcGAS lum = Primary biochemical luminescence assay for human cyclic GMP-AMP synthase inhibitors | Q8N884 | 290,000 compounds, 0.081% hits | recombinant h-cGAS, ATP depletion, Kinase-Glo luminescence | inhibition, % at 12.5 µM
NPYLR7 agonist = agonists of mosquito NPYLR7 receptor, primary screen, cell-based, Aedes aegypti, calcium fluorescence, mosquito biting behavior | AID 1259423, 2018 | HEK293T NPYLR7/Galpha15, GCaMP6s calcium fluorescence | activation, % at 10 µM | Aedes aegypti neuropeptide Y-like receptor 7 (NPYLR7) | 270,000 compounds, 0.15% hits; in the data active = activation above about 40%
mcGAS lum = cyclic GMP-AMP synthase inhibitors, mouse, primary biochemical chemiluminescence | Q8C6L5 | recombinant cGAS, Kinase-Glo ATP depletion luminescence | inhibition, % at 12.5 µM | 160,000 compounds, 0.15% hits
Target sequence (Q8C6L5 whole entry, looked up): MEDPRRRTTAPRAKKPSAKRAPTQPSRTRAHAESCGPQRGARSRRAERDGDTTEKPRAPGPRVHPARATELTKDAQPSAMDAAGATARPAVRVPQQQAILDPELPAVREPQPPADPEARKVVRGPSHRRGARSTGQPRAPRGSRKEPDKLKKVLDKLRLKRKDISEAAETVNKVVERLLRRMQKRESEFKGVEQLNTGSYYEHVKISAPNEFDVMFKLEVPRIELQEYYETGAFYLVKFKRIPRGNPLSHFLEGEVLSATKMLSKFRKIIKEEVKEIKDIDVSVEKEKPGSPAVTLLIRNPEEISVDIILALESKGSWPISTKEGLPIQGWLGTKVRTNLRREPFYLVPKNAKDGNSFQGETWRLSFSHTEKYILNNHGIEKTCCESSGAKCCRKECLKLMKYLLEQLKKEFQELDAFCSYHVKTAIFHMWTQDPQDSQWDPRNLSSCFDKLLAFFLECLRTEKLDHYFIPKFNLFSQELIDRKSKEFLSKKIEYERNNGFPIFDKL
Each line names hits and unclear results; the compound was inactive in the other large screens; ! = a repeat was not active. An excerpt weighted towards active compounds, which were near 0.3% of everything screened. Rule as the data show it, unless noted: active = inhibition above about 40%; inactive = the rest.

O=C(NCc1cccc(F)c1F)c1ccc(-c2cc(-c3cccc4c3OCCO4)[nH]n2)cc1	mcGAS lum 104.6 (no result: NPYLR7 agonist)
Nc1c(C=C2C=CC(=O)C=C2)c(=O)nc2sc(-c3ccccc3)nn12	none (no result: mcGAS lum)
CN1C(=CC=C2C(=O)Oc3ccccc3C2=O)C(C)(C)c2ccccc21	NPYLR7 agonist 49 (no result: mcGAS lum)
O=c1oc2cc(O)ccc2cc1-c1nc2ccccc2o1	NPYLR7 agonist 216.4 (no result: mcGAS lum)
COc1cc2c(C#N)c(N(CCO)CCO)nc(N)c2c(N)n1	hcGAS lum 56.3
CCCc1nc(C)cc(NCC2CN(S(C)(=O)=O)CCO2)n1 (stereo not drawn)	none (no result: NPYLR7 agonist)
N=C1/C(=C/c2cccs2)C(=O)N=C2SC(Cc3ccccc3)=NN12	none (no result: mcGAS lum)
Cc1ccc2nc(Cn3cc(C(F)(F)F)cc(Cl)c3=O)cc(=O)n2c1	none (no result: mcGAS lum)
O=C1c2ccccc2C(=O)c2c(O)c(O)cc(O)c21	none
CCCC1COCCN1Cc1cc(F)c(O)c(OC)c1 (stereo not drawn)	none (no result: NPYLR7 agonist, mcGAS lum)
CCn1c(O)c(C=Nc2c(C)nn(C)c2C)c(=O)n(CC)c1=S	none
Cn1cc(S(=O)(=O)Nc2ccc(F)cn2)nc1Cl	none (no result: mcGAS lum)
CCN(CC)CCNC(=O)c1c(C)[nH]c(/C=C2/C(=O)Nc3ccc(F)cc32)c1C	NPYLR7 agonist 60 (no result: mcGAS lum)
NC(=O)C1CCN(C(=O)CCc2ccsc2)CC1	none (no result: mcGAS lum)
NC(=O)c1ncn(C2O[C@H](CO)[C@@H](O)[C@H]2O)c1N (stereo partly drawn)	none (no result: mcGAS lum)
O=[N+]([O-])c1cccc(C=Nn2cnc3ccccc32)c1	none
CCC(C)NC(=O)Nc1c(C(C)(C)C)nn(C(C)(C)C)c1N (stereo not drawn)	none (no result: NPYLR7 agonist)
COc1cc(C=C2COc3ccccc3C2=O)ccc1OCc1ccccc1	none
Cc1nc2nc3ccn(-c4ccccn4)c(=O)c3c(-c3ccc(Cl)cc3)n2n1	none
O=C(O)c1cccnc1C(=O)O	hcGAS lum 53.5!
N#CC(C#N)=Cc1cn(-c2ccccc2)nc1-c1cc2ccccc2o1	none (no result: mcGAS lum)
O=C(c1cccs1)c1cccs1	none (no result: mcGAS lum)
CC(C)C(CNC(=O)c1cccn(C)c1=O)N(C)C (stereo not drawn)	none
CC(=O)NC1CCN(c2cc(C)c3cc4c(cc3n2)CCC4)CC1	none (no result: mcGAS lum)
O=C1N=c2ccccc2=C1c1sc(=O)[nH]c1O	mcGAS lum 63
CC1(C)CC2CC(C)(CN2C(=O)c2cc3ccsc3n2CCCc2ccccc2)C1 (stereo not drawn)	none
O=c1oc2c(-c3ccc(Br)cc3)cc(O)cc2s1	none
COCC(=O)N1CCC(C(=O)NC2CCC(N(Cc3ccccc3)C(=O)c3ccc(OC)cc3)CC2)CC1 (stereo not drawn)	none (no result: NPYLR7 agonist)
Oc1oc(-c2ccccc2Br)nc1C=Nc1ccccc1	NPYLR7 agonist 64.5 (no result: mcGAS lum)
COc1cccc2c1C(=O)c1c(O)c3c(c(O)c1C2=O)C[C@@](O)(C(=O)CO)C[C@@H]3OC1C[C@H](N)[C@H](O)[C@H](C)O1 (stereo partly drawn)	hcGAS lum 57 (no result: NPYLR7 agonist, mcGAS lum)
COc1cc(-c2cc(=O)c3c(O)c(OC)c(OC)c(OC)c3o2)cc(OC)c1OC	none (no result: mcGAS lum)
O=C(O[C@@H]1Cc2c(O)cc(O)cc2O[C@@H]1c1cc(O)c(O)c(O)c1-c1c([C@H]2Oc3cc(O)cc(O)c3C[C@H]2O)cc(O)c(O)c1O)c1cc(O)c(O)c(O)c1	hcGAS lum 54.4
CCN(CC)CCNc1ccc(CO)c2sc3ccccc3c(=O)c12	hcGAS lum 54! (no result: mcGAS lum)
O=C1SC(Nc2ccc(Br)cc2)C(=O)N1c1ccccc1 (stereo not drawn)	NPYLR7 agonist 85
CCC(=O)N(CC1CC1)c1cc(Cl)ccc1C#N	none (no result: mcGAS lum)
O=C(O)C1CC=CCC1C(=O)Nc1ccc(N2CCN(c3cccc(Cl)c3Cl)CC2)cc1 (stereo not drawn)	none (no result: NPYLR7 agonist, mcGAS lum)
Cc1ccc(C(=O)NC2CCN(C(=O)NCC3(C)CCOC3)CC2)o1 (stereo not drawn)	none
O=C(NC1CSc2c1nc1ccccc1c2C(=O)O)c1ccccc1 (stereo not drawn)	hcGAS lum 41 (no result: mcGAS lum)
CCOC(=O)CNC(=O)N1CCN(c2cc(Oc3ccc(F)c(F)c3)ncn2)CC1C (stereo not drawn)	none (no result: NPYLR7 agonist)
COc1ccc(CCNC(=O)c2ccccc2N2CCC(NC(=O)c3ccc(OC)c(OC)c3)CC2)cc1OC	none
CCCc1nc(C(=O)N2CCCC(c3[nH]ncc3CC)C2)cs1 (stereo not drawn)	none
O=C(Nn1c(O)c(C=C2C=Nc3ccccc32)sc1=S)c1ccccc1[N+](=O)[O-]	none
O=C(NCc1ccccn1)c1cnn(CC(F)(F)F)c1-c1ccccc1	none (no result: NPYLR7 agonist)
O=C(c1ccco1)N1CCCC2(CCCCC2)C1	none
COc1c(O)cc2c(=O)oc3c(OC)c(O)cc4c(=O)oc1c2c34	hcGAS lum 75.3
O=C(Nc1cccc(-c2nnco2)c1)C1CCCCC1	NPYLR7 agonist 85.8 (no result: mcGAS lum)
Nc1c(C=C2C=CC(=O)C=C2)c(=O)nc2sc(-c3ccccc3Cl)nn12	hcGAS lum 42.5 (no result: mcGAS lum)
C[C@@H](NC(=O)/C(C#N)=C/c1ccc(O)c(O)c1)c1ccccc1	none
Nc1cccc(NC(=O)c2cccc(S(=O)(=O)Nc3cccc(N)c3)c2)c1	none
O=[N+]([O-])c1ccccc1-n1nc2c3nonc3ccc2[n+]1[O-]	none
N#C/C(=C\c1ccc(O)c(O)c1)C(=O)Nc1ccccc1	NPYLR7 agonist 146.7
CO[C@@]1(NC(=O)C2SC(=C(C(N)=O)C(=O)O)S2)C(=O)N2C(C(=O)O)=C(CSc3nnnn3C)CS[C@@H]21 (stereo partly drawn)	none (no result: mcGAS lum)
O=C(C1CC=CCC1)N1CCc2onc(-c3ccc(C(F)(F)F)cc3)c2C1 (stereo not drawn)	none
COc1cc(/C=C(/C#N)c2nc3cc(Cl)ccc3s2)ccc1O	NPYLR7 agonist 102.4 (no result: mcGAS lum)
O=C(Nc1ccc(C(F)(F)F)cc1)N1CCN(c2nc(-c3cccc(Br)c3)nc3ccccc23)CC1	none
Oc1c2cccnc2cn1CCSc1ccccn1	none
CN1CCN(c2cc(C(F)(F)F)nc(SCc3ccc(C(=O)NCCc4ccccn4)cc3)n2)CC1	none
O=C(Nc1cccc(-c2cccc(-c3ccc4c(c3)OCCO4)n2)c1)C1CCCCC1	none
Cn1c(=O)[nH]c2nnc(-c3cccnc3)nc2c1=O	hcGAS lum 41, mcGAS lum 58
O=C1c2ccccc2C(=O)C1c1nccc2ccccc12	none (no result: mcGAS lum)
N#CC(C#N)=C1C=C2C=C(N3CCN(Cc4ccccc4)CC3)CCC2CC1 (stereo not drawn)	NPYLR7 agonist 47 (no result: mcGAS lum)
CSc1ccc(C2CC(c3ccc(Cl)cc3)=Nc3ncnn32)cc1 (stereo not drawn)	NPYLR7 agonist 92.4 (no result: mcGAS lum)
COc1ccc(-c2csc(NC(=O)CCl)n2)c(O)c1	mcGAS lum 59.9
Cc1ccccc1C1CC(=O)c2cnc(N3CCOCC3)nc2C1 (stereo not drawn)	none (no result: mcGAS lum)
O=C1c2ccccc2C(=O)c2c1ccc(O)c2O	none (no result: mcGAS lum)
COc1cccc(CO[C@]2(C(=O)NCC3CCCO3)CC(OCc3ccccc3C#N)[C@H](O)[C@H](O)C2)c1 (stereo partly drawn)	none
CCN(CC)c1onc(-c2ccc(F)cc2)c1CN(CCN(C)C)C(=O)C1CCCC1	none
C=CCNC(=O)N1CCC2(CCCN(CCC3CCCCC3)C2=O)C1 (stereo not drawn)	none (no result: mcGAS lum)
COc1cccc(CNC(=O)c2ccc(-c3cc(-c4cccc(C(F)(F)F)c4)n[nH]3)cc2)c1	mcGAS lum 103.8
CC1=CC(=NN=C(c2ccccc2)c2ccccc2)CC1	none (no result: mcGAS lum)
Cc1ccc(C2(O)CCN(Cc3cccnc3OCC(F)(F)F)CC2)nc1	none (no result: mcGAS lum)
